{"source": "ChEMBL document CHEMBL4649994", "biological_target": "T1, Transcription intermediary factor 1-alpha (Homo sapiens) (UniProt O15164)", "T1 sequence (whole entry)": "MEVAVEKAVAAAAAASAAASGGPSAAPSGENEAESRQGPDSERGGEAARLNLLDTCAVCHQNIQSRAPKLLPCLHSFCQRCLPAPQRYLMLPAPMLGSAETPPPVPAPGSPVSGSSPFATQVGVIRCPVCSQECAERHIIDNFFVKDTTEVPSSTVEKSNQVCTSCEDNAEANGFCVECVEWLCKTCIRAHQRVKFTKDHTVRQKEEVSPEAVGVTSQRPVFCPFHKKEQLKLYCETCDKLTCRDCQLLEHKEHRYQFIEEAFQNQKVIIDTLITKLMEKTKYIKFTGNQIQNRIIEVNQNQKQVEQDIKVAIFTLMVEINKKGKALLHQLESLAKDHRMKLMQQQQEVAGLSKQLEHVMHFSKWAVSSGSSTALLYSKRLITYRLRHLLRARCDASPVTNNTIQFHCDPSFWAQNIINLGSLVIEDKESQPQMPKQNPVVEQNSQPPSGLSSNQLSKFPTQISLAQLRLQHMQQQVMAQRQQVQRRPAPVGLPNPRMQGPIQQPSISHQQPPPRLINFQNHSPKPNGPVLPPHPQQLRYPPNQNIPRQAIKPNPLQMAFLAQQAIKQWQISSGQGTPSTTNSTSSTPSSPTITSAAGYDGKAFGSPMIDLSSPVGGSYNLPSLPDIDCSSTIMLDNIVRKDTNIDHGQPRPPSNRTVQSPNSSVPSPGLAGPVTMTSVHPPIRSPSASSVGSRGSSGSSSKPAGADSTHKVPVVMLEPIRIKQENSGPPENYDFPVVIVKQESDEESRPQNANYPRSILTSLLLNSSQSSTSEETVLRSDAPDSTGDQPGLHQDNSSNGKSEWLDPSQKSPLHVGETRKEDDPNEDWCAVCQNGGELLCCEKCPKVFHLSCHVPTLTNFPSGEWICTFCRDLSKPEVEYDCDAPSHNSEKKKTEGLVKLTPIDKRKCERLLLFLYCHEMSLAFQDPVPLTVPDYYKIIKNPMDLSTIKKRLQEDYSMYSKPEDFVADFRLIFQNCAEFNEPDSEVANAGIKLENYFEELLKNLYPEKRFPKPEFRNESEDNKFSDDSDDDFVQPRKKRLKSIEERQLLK", "conditions": "Compound concentration 10.0 uM, Protein concentration 2.0 uM", "data": [{"smiles": "COc1ccccc1S(=O)(=O)Nc1ccc2c(c1)CN(C)C(=O)N2", "values": [{"measurement": "ΔTm", "value": 0.62, "unit": "°C"}]}]}
